Test results published in PubChem BioAssay.
Active and inactive are the calls of the source.

Tests used:
[1] = small molecules captured by biotinylated probe aFSTL3 – biochemical, small-molecule microarray, fluorescence 635/667, stem cell growth factor project, primary screen (AID 1064); conditions: higher = more signal;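 further: measures binding of the biotinylated anti-FSTL3 antibody to printed compounds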
[2] = binders from COS7 lysate, DM2A8 probe, primary screen, torsin A project, cell lysate, small-molecule microarray, fluorescence 635/667 (AID 1065); conditions: higher = more signal, COS7 lysate expressing mutant human TOR1A
[3] = small molecules captured by biotinylated probe aFGF2 – biochemical, small-molecule microarray, fluorescence 635/667, stem cell growth factor project, primary screen (AID 1067); conditions: higher = more signal;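 further: measures binding of biotinylated aFGF2 protein to printed compounds on slides; z-score merges feature fluorescence and signal-to-noise across triplicate slides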
[4] = small molecules captured by biotinylated probe aFGF10 – biochemical, small-molecule microarray, fluorescence 635/667, stem cell growth factor project, primary screen (AID 1071); conditions: higher = more signal;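 further: score merges 667 nm spot intensity and signal to noise from triplicate slides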
[5] = molecular target: Neurogenic locus notch homolog protein 2 (Homo sapiens) (UniProt Q04721); test: small molecules binding Notch2 protein – biochemical, small-molecule microarray, 635 nm fluorescence, stem cell growth factors, primary screen (AID 1073); conditions: higher = more signal
[6] = molecular target: Pro-neuregulin-1, membrane-bound isoform (Homo sapiens) (UniProt Q02297); test: small molecules binding neuregulin-1 protein – biochemical, small-molecule microarray, fluorescence 635/667, psychiatric disease protein project, primary screen (AID 1075); conditions: NRG1 binding, 635 nm fluorescence, higher = more signal;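 further: score combines 667 nm spot fluorescence with signal to noise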
Sequence of Pro-neuregulin-1, membrane-bound isoform (Homo sapiens) (Q02297 whole entry, looked up, the tested form may be a part, canonical isoform): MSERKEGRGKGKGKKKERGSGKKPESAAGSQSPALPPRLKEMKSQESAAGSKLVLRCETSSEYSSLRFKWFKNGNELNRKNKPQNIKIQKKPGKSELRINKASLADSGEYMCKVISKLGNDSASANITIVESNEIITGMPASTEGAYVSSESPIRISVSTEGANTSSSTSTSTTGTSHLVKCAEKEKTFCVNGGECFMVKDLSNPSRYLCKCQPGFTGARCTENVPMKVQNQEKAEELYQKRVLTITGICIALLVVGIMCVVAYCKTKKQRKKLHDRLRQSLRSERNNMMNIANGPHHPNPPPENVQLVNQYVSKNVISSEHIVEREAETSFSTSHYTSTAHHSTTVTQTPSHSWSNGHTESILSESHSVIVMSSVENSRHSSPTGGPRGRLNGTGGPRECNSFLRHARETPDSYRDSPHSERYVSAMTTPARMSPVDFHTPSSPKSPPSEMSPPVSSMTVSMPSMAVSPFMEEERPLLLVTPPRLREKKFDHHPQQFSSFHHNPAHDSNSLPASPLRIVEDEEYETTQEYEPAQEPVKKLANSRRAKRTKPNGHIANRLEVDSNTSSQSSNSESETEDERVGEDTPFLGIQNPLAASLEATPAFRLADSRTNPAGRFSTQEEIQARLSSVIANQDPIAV

[7] = test system: Neuregulin-1 EGF-like domain; test: small molecules binding NRG1 EGF domain – biochemical, small-molecule microarray, 635 nm fluorescence, primary screen (AID 1081); conditions: higher = more signal;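 further: binding of the protein to compounds printed on small-molecule microarray slides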
[8] = FRG1 expression reporter modulators in myotubes – cell-based, C2C12 myotubes, firefly/Renilla luciferase, luminescence, FRG1 inhibition for FSHD, primary screen (AID 1084); conditions: FRG1 promoter luciferase, higher = more signal, called active from +8 up or from −8 down
[9] = small molecules captured by biotinylated probe aFST – biochemical, small-molecule microarray, fluorescence 635/667, stem cell growth factor project, primary screen (AID 1086); conditions: higher = more signal;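 further: score merges 667 nm fluorescence with signal-to-noise of each printed compound spot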
[10] = binders of probe aHhip on microarray, primary screen, stem cell growth factor project, biochemical, small-molecule microarray, fluorescence 635/667 (AID 1087); conditions: higher = more signal;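 further: score merges spot fluorescence at 667nm with spot signal to noise ratio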
[11] = test system: PRMT1 (protein arginine N-methyltransferase 1); test: small molecules binding arginine methyltransferase PRMT1 – biochemical, small-molecule microarray, 635 nm fluorescence, primary screen (AID 1088); conditions: higher = more signal;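 further: binding of Prmt1 protein to compounds spotted on small-molecule microarray slides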
[12] = growth effects on S. cerevisiae YJM789 – YJM789 clinical isolate, OD600, 24 h, basal, primary screen (AID 1089); conditions: higher = more signal, called active from +8 up or from −8 down;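 further: growth of clinical yeast isolate S. cerevisiae YJM 789 seeded 1000 cells per well; test concentration not given here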
[13] = S. pombe growth modifiers, basal conditions – strain 972, OD600, 24 h, no modulator, primary screen (AID 1090);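 further: basal condition with compound alone and no growth modifier present; test concentration not given here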; conditions: S. pombe 972 growth, higher = more signal, called active from +8 up or from −8 down
[14] = budding yeast growth modifiers under rapamycin – strain BY4716, OD600, 96 h, primary screen (AID 1091); further: test concentration not given here; conditions: S. cerevisiae BY4716 + rapamycin, higher = more signal, called active from +8 up or from −8 down
[15] = molecular target: Torsin-1A-interacting protein 2 (Homo sapiens) (UniProt Q8NFQ8); test: small molecules binding lysate-expressed LULL1 – cell lysate, human LULL1 lysate, 635/667 nm fluorescence, primary screen (AID 1092); conditions: small-molecule microarray, hLULL1 lysate binding, 635 nm fluorescence; higher = more signal;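 further: probe is lysate of COS7 cells overexpressing human LULL1; score merges per-feature 667 nm fluorescence with signal-to-noise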
Sequence of Torsin-1A-interacting protein 2 (Homo sapiens) (Q8NFQ8 whole entry, looked up): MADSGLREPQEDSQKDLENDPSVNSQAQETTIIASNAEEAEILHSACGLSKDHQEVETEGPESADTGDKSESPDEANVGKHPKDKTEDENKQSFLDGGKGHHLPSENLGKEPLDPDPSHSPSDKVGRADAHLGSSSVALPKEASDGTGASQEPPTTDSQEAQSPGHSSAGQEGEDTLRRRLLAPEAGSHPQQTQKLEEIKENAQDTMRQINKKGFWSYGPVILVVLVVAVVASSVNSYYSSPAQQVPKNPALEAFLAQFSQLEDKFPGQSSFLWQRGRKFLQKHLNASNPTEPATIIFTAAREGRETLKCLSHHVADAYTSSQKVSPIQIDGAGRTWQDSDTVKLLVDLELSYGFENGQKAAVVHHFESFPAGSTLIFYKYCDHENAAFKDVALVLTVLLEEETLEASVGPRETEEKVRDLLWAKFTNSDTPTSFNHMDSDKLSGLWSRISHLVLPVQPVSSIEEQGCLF

[16] = optical density change of DRC41 E. coli – strain DRC41, OD650, 24 h, E. coli filamentation project, primary screen (AID 1093);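 further: MC1000 strain lacking acrAB efflux and sulA so SOS filamentation is blocked; test concentration not given here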; conditions: E. coli DRC41 growth, higher = more signal, called active from +8 up or from −8 down
[17] = probe aLefty2 binding to arrayed compounds – biochemical, biotinylated probe, 635/667 nm fluorescence, primary screen (AID 1094); conditions: small-molecule microarray, higher = more signal;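 further: score merges spot fluorescence near 667 nm with spot signal-to-noise ratio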
[18] = test system: Noggin (protein binding on small-molecule microarray); test: small molecules binding Noggin protein – biochemical, 635/667 nm fluorescence, primary screen (AID 1095); conditions: 635 nm fluorescence, higher = more signal;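 further: score merges 667 nm feature fluorescence with signal to noise over triplicate slides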
[19] = molecular target: Neurogenic locus notch homolog protein 3 (Homo sapiens) (UniProt Q9UM47); test: small molecules binding NOTCH3 protein – biochemical, 635/667 nm fluorescence, primary screen (AID 1096); conditions: small-molecule microarray, 635 nm fluorescence, higher = more signal
Sequence of Neurogenic locus notch homolog protein 3 (Homo sapiens) (Q9UM47 whole entry, looked up): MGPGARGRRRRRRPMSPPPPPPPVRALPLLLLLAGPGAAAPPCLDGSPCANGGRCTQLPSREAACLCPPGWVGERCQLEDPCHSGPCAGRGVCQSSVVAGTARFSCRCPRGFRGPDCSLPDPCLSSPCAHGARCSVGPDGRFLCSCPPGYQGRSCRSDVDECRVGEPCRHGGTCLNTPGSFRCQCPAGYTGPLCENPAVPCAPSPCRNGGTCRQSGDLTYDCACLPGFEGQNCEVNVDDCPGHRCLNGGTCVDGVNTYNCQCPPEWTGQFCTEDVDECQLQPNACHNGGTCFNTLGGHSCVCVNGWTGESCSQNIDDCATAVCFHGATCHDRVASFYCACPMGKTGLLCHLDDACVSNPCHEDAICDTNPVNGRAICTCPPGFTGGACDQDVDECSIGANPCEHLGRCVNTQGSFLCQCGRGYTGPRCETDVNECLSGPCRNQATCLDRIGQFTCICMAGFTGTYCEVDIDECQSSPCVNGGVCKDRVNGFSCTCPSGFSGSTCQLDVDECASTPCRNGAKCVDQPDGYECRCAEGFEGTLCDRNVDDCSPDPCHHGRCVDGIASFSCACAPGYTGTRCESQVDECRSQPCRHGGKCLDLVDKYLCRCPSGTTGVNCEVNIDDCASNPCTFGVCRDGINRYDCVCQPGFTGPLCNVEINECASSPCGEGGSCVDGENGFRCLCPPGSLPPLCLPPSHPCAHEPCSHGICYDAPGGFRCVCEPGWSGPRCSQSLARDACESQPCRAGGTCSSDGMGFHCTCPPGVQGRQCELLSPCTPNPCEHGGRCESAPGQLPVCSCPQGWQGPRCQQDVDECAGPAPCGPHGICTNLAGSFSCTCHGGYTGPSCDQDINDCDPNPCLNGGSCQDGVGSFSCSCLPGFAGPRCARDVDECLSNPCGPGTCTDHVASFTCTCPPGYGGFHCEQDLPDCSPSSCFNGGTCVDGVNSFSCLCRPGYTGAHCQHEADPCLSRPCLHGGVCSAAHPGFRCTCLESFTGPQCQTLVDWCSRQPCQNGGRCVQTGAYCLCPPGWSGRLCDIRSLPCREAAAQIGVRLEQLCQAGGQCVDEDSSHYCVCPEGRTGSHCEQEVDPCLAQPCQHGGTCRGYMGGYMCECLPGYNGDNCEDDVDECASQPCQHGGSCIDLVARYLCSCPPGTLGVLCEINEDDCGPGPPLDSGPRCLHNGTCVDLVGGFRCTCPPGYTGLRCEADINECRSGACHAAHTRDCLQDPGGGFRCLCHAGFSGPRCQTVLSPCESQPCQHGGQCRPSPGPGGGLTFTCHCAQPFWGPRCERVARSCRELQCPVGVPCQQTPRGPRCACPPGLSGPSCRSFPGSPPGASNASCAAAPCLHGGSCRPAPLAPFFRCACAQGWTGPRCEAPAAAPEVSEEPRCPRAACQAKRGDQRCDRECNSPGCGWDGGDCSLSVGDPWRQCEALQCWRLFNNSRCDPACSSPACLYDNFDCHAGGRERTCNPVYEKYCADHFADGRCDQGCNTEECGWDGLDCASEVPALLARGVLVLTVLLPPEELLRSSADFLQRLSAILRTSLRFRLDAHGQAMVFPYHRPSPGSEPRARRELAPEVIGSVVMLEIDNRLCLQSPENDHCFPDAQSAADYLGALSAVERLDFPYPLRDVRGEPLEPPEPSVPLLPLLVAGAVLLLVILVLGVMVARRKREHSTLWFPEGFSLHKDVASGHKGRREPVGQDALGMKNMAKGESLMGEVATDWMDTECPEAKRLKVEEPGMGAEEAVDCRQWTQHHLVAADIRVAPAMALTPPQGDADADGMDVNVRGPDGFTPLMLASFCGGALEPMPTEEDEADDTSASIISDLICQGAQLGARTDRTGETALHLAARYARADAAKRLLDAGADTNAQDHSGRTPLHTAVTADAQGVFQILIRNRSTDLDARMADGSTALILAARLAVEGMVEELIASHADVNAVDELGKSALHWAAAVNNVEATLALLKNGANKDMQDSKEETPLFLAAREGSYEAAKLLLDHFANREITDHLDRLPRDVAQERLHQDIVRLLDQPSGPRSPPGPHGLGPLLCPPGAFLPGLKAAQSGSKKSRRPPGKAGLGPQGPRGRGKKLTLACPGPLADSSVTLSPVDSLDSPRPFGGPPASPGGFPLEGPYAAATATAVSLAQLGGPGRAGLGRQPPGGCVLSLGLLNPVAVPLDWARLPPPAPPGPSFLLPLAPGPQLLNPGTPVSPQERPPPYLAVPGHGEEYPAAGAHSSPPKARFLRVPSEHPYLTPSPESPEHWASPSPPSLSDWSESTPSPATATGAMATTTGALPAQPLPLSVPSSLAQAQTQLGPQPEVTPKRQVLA

[20] = probe aEGFR binding to arrayed compounds – biochemical, biotinylated probe, 635/667 nm fluorescence, primary screen (AID 1097); conditions: small-molecule microarray, higher = more signal;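 further: probe is a biotinylated anti-EGFR antibody binding compounds printed on slides; score combines fluorescence near 667 nm and signal to noise of each spot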

| Structure (SMILES) | composite z-score [1] | composite z-score [2] | composite z-score [3] | composite z-score [4] | composite z-score [5] | composite z-score [6] | composite z-score [7] | z-score [8] | composite z-score [9] | composite z-score [10] | composite z-score [11] | z-score [12] | z-score [13] | z-score [14] | composite z-score [15] | z-score [16] | composite z-score [17] | composite z-score [18] | composite z-score [19] | composite z-score [20] |
| --- | --- | --- | --- | --- | --- | --- | --- | --- | --- | --- | --- | --- | --- | --- | --- | --- | --- | --- | --- | --- |
| O=C1NC(=O)C2C1C=CC(C(O)c1c(F)cccc1Cl)N2Nc1ccc(Cl)cc1Cl (stereo not given) | 1.38 | 1.79 | 0.0389 | 0.424 | 1.29 | 1.37 | 1.17 | -1.03 (inactive) | 1.22 | -0.216 | 0.0621 | -20.9 (active) | -1.98 (inactive) | 1.65 (inactive) | 3.2 | -3.22 (inactive) | 0.319 | -0.836 | 0.53 | 0.0069 |
| [N-]=[N+]=NCc1ccccc1C[C@]1(C(N)=O)N=C(c2ccc(OCCCO)cc2)O[C@H]1c1ccccc1 | 0.124 | 0.514 | -0.0129 | 0.726 | 0.639 | 1.89 | 1.14 | -3.9 (inactive) | 1.56 | -0.201 | 1.31 | 0.458 (inactive) | -1.74 (inactive) | 2.34 (inactive) | 3.32 | 1.22 (inactive) | 0.158 | -0.593 | 0.859 | -0.02 |
| COCCOC(=O)N1C(=O)[C@@]2(c3cc(C#CCC(C(=O)OC)C(=O)OC)ccc31)[C@H](C(=O)N1CCc3cc(OC)c(OC)cc3C1)[C@H]1C(=O)O[C@H](c3ccccc3)[C@H](c3ccccc3)N1[C@@H]2c1ccc(OCCO)cc1 | -0.63 | 0.527 | -0.0099 | 0.411 | 1.31 | 1.07 | 1.31 | 1.08 (inactive) | 0.479 | 0.0749 | 1.54 | 1.94 (inactive) | 0.667 (inactive) | 4.23 (inactive) | 2.73 | -0.402 (inactive) | -0.0259 | 1.4 | 1.08 | 0.0961 |
| O=C1N(Cc2ccccc2)c2ccccc2[C@@H]2OC(c3ccc(OCCCO)cc3)=N[C@]12Cc1ccccc1 | 0.677 | -0.603 | 0.06 | 0.569 | 0.848 | -0.329 | 1.19 | -2.82 (inactive) | 0.191 | 0.113 | 1.38 | -0.548 (inactive) | -1.14 (inactive) | 4.88 (inactive) | 2.93 | 0.8 (inactive) | 0.0759 | 0.307 | 0.804 | -0.0391 |
| CCOC(=O)C[C@H]1[C@H](OC(=O)c2cc3ccccc3oc2=O)[C@@H](NC(=O)c2ccc(-c3ccccc3)cc2)c2cc(OCCCO)ccc2N1C(=O)c1ccc2ccccc2n1 | -0.494 | 0.804 | -0.0563 | 0.684 | 0.652 | 0.751 | 1.03 | -0.185 (inactive) | 0.619 | -0.0994 | 1.25 | 0.443 (inactive) | 0.394 (inactive) | 1.14 (inactive) | 1.92 | -0.0642 (inactive) | -0.084 | 0.873 | 1.05 | -0.0531 |
| CC(CO)N1C(=O)[C@@H]2[C@H]3C(=O)OCC=C[C@H]3OC23C=CCN(C(C)(C)C)C(=O)[C@@H]13 (stereo not given in full) | -0.279 | 0.261 | -0.128 | 0.337 | -0.175 | -0.305 | 1.51 | 1.76 (inactive) | -0.415 | -0.0618 | -0.507 | -0.0994 (inactive) | -0.0932 (inactive) | -0.422 (inactive) | -1.25 | -0.607 (inactive) | -0.103 | -0.429 | -0.0056 | -0.0656 |
| O=C1OCCC/C=C\[C@H]2OC34C=CCN(CCN5CCOCC5)C(=O)[C@H]3N(CCCCCCO)C(=O)[C@@H]4C12 (stereo not given in full) | 0.0814 | 2.31 | -0.171 | -0.291 | -0.0784 | 1.91 | 1.17 | -1.05 (inactive) | -0.151 | -0.0994 | 0.733 | -1.84 (inactive) | -1.29 (inactive) | -0.529 (inactive) | 2.39 | 1.33 (inactive) | -0.166 | -0.0171 | 0.18 | -0.0953 |
| CN(C)CCCNC(=O)[C@@]1(c2ccc([N+](=O)[O-])cc2)CC(=O)N(CC23CC4CC(CC(C4)C2)C3)[C@@H]1c1ccc(CO)cc1I | -0.319 | 0.634 | -0.0687 | 0.272 | 1.2 | 0.343 | 1.36 | -2.44 (inactive) | 1.48 | 0.0749 | 1.53 | -25.1 (active) | -18.6 (active) | -2.21 (inactive) | 2.35 | -6.64 (inactive) | -0.182 | 1.75 | 1.06 | 0.0209 |
| CC1=C([C@H](O)CCc2ccccc2)[C@H](CO)[C@@H]2C(=O)N(C)C(=O)[C@@H]2C1 | -0.0659 | 0.388 | 0.411 | 0.0805 | 0.451 | 0.174 | 0.493 | -0.445 (inactive) | 0.0014 | -0.137 | 0.958 | 0.618 (inactive) | -0.589 (inactive) | 0.123 (inactive) | 1.07 | 1.3 (inactive) | -0.152 | 0.296 | 0.394 | -0.154 |
| O=C(CS)NCCCCCCNC(=O)[C@H]1C[C@H]2C(=O)N[C@@H](Cc3ccccc3)C(=O)N2[C@H]1c1ccc(O)cc1 | -0.361 | 0.375 | -0.132 | 0.836 | 0.51 | 1.34 | 1.36 | 0.234 (inactive) | -0.571 | -0.928 | 1.53 | 0.407 (inactive) | 1.1 (inactive) | 1.12 (inactive) | 1.91 | -0.0352 (inactive) | -0.316 | 0.405 | 0.635 | -0.105 |
